Measurements: PubChem BioAssay AID686978 (National Center for Advancing Translational Sciences (NCATS), 2013)
In all, about 420,000 compounds went through this assay and about 64,000 (15%) were called active. Roughly 27% stayed inconclusive and do not appear here. Calls come from the whole dose curve; as a rule, active = well fitted inhibition curve with a large enough effect; inconclusive = small, poorly fitted or top-dose-only effect; inactive = flat fitted curve, though single readings scatter. These entries were drawn from the full list. Where a call stands in place of a potency, no number is given.
Potency is the fitted concentration of half-maximal effect.

Test: qHTS for Inhibitors of human tyrosyl-DNA phosphodiesterase 1 (TDP1): qHTS in cells in absence of CPT; note: nearly all actives have a fitted effect of over 55% in size
Settings: DT40 Tdp1-/- hTDP1 cells, no CPT, ATP luminescence, 48 h; activity change, negative = growth inhibition: at 46.2 µM (top of the series)
Excerpt: Human tyrosyl-DNA phosphodiesterase 1 (TDP1) is a novel repair gene, and we propose to use it as a new target for anticancer drug development. TDP1 is not an essential protein, but under treatment with topoisomerase I poison (camptothecin: CPT), TDP1 works as a critical factor for cell survival. To directly identify novel TDP1 inhibitors active in a cellular environment, we have knocked-out the Tdp1 gene in chicken DT40 cells (Tdp1-/-) and generated a complemented counterpart cells that contains a stable transfection of the human TDP1 gene (Tdp1-/-;hTDP1 cells). For the primary screen, Tdp1-/-;hTDP1 cells will be exposed to small molecules in the presence or absence of CPT, and their growth kinetics will be evaluated after 48 hours by measuring ATP activity. […] The hit compounds will then be evaluated in the presence or absence of CPT using Tdp1-/- cells. […] In tertiary assays, biochemical gel-based assays will be used to assess whether the hit compounds specifically target TDP1.
To this end, we have screened this cell line against the MLSMR in two primary screens. In one screen we add CPT and in the other we screen in the absence of CPT; this AID represents the screen where CPT was absent.
NIH Chemical Genomics Center [NCGC]
NIH Molecular Libraries Probe Centers Network [MLPCN]
Assay Submitter (PI): Yves Pommier, NCI
DT40-hTDP1 cells without 20 nM Camptothecin (add 20 microL of DMSO in 1 L of cell culture medium) were dispensed at 400 cells/5microL/well in tissue culture treated 1536-well white wall/solid bottom assay plates (Greiner Bio-One North America, NC, U.S.A.) using a Multidrop Combi 8 channel dispenser (Thermo Fisher, Waltham, MA, USA). 23 nL compounds and controls were transferred using the pin tool (Kalypsys, San Diego, CA, USA) to the assay plates. The assay plates were then incubated at 37 masculineC for a minimum 48 hr. Three microL of Cell Titer Glo solution was added to the plates and incubated at RT in dark for 30 min. Luminescence was read using ViewLux (Perkin Elmer) with 1 sec exposure slow speed, high gain and 2x binning.
With `O=C1[C@H]2[C@@H](c3ccc(Cl)cc3)N3C(=O)N(c4cccc(F)c4)C(=O)[C@@]3(Cc3ccccc3)[C@H]2C(=O)N1C1CCCCC1` the Potency was “inactive”.
With `O=C(Nc1nncs1)c1ccccc1NS(=O)(=O)c1cccs1` the Potency was “inactive”.
For `CC(=O)N1CC(=O)N(CC(=O)Nc2ccc(Br)cc2)C1=S`, the Potency was “inactive”.
With `CC1(C)C2CC[C@]3(C)C(CC=C4[C@@H]5C[C@@](C)(CO)CC[C@]5(C(=O)O)CC[C@]43C)[C@@]2(C)CC[C@@H]1O` (stereo not given in full) the Potency was “inactive”.
For `COc1ccc(CCNS(=O)(=O)c2cccc3cccnc23)cc1OC`, the Potency was “inactive”.
For `O=C(COC(=O)c1cccc(Cl)c1)NC(=O)NCc1ccccc1`, the Potency was “inactive”.
With `CCC1CCCCN1CCCNC(=O)C1CCC(Cn2c(=O)[nH]c3ccccc3c2=O)CC1` (stereo not given) the Potency was “inactive”.
In the case of `O=C(NCCS(=O)(=O)NCc1ccc(Cl)cc1)c1ccccc1`, the Potency is reported as “inactive”.
In the case of `Cc1ccsc1C(=O)NCCc1ccco1`, the Potency is reported as “inactive”.
With `CS(=O)(=O)Nc1ccccc1N=C(c1ccccc1)c1ccccc1` the Potency was “inactive”.
With `Cc1cccc(NC(=O)/C(=C\c2ccco2)NC(=O)c2ccccc2)c1` the Potency was “inactive”.
For `NC(=O)C[n+]1cccc(C(N)=O)c1`, the Potency was “inactive”.
For `c1csc(CN2CCN(Cc3cccs3)C2c2cccs2)c1`, the Potency was “inactive”.
With `Cc1nnc(SCC(=O)Nc2ncc3c(n2)CC(C)(C)CC3=O)s1` the Potency was “inactive”.
With `COc1cc(C(=O)Nn2c(O)c(C3=c4ccccc4=NC3=O)sc2=S)ccc1O` the Potency was “inactive”.
With `CC(=O)N1C(=O)C2(Nc3ccccc3N2)c2ccccc21` the Potency was “inactive”.
In the case of `CCOC(=O)C1CCN(S(=O)(=O)c2cc(F)ccc2OC)CC1`, the Potency is reported as “inactive”.
For `Cc1ccc(C)c(N2CCN(C(=O)CN3C(=O)COc4ccc(S(=O)(=O)N5CCCCCC5)cc43)CC2)c1`, the Potency was 16.4 µM (active).
With `CN(C(=O)COC(=O)c1cc(=O)[nH]c2ccccc12)C1CCCCC1` the Potency was “inactive”.
For `Cc1cc(NC(=O)COC(=O)COc2ccc(Cl)cc2C)c([N+](=O)[O-])cc1C`, the Potency was “inactive”.
In the case of `Cc1ccc(OCC(=O)NCCCNC(=O)c2ccco2)cc1C`, the Potency is reported as “inactive”.
In the case of `COC(=O)[C@H]1Cc2cnoc2C[C@]1(C)C(=O)O`, the Potency is reported as “inactive”.
For `CC1=C(C(=O)Nc2ccccc2)C(c2cccs2)C(C#N)=C(SCC#N)N1` (stereo not given), the Potency was 7.31 µM (active).
In the case of `COc1cccc(/C=N\Nc2nncc(-c3ccccc3)n2)c1`, the Potency is reported as “inactive”.
For `C=CCOc1ccc(/C=C/C(=O)OC(C)C(=O)Nc2ccc(NC(C)=O)cc2)cc1` (stereo not given), the Potency was “inactive”.
In the case of `CCCc1[nH]nc2c1C(c1ccc(Br)s1)C(C#N)=C(N)O2` (stereo not given), the Potency is reported as 7.31 µM (active).
For `COc1ccc(-c2cc(NC=O)c3ncc(-c4cccc(C(=O)N(C)C)c4)n3c2)c(OC)c1`, the Potency was 16.4 µM (active).
In the case of `CS(=O)(=O)N(CC(=O)N1CCOCC1)c1ccc2c3c(cccc13)CC2`, the Potency is reported as “inactive”.
For `CNc1nc(SC)nc(N(C#N)CC(=O)OC)n1`, the Potency was “inactive”.
In the case of `CCCc1ccc(-c2c(C)sc(NC(=O)c3ccnn3C)c2C#N)cc1`, the Potency is reported as 20.6 µM (active).
In the case of `CCCCc1cc(=O)oc2cc(C)cc(OCc3nn[nH]n3)c12`, the Potency is reported as “inactive”.
For `CCCCCC(=O)Nc1ccc(S(=O)(=O)Nc2ccc(Cl)nn2)cc1`, the Potency was “inactive”.
In the case of `O=c1c2c(nc3cc(-c4cccc(Cl)c4)[nH]n13)CCCC2`, the Potency is reported as 20.6 µM (active).
With `CC(=O)c1c(C)n(-c2ccc(N(C)C)cc2)c2ccc(OCC(N)=O)cc12` the Potency was 23.1 µM (active).
In the case of `COc1cccc(-n2c(SCC(=O)NC3CCS(=O)(=O)C3)nc3ccccc3c2=O)c1` (stereo not given), the Potency is reported as “inactive”.
In the case of `CC(C)N(C(=O)CSc1nnc(NC2CC2)s1)c1ccccc1`, the Potency is reported as “inactive”.
For `CCC(C)C1(C2CCCC2)NC(=O)NC1=O` (stereo not given), the Potency was “inactive”.
In the case of `CC(C)(CNCC(O)c1ccccc1)N1CCOCC1` (stereo not given), the Potency is reported as “inactive”.
For `COc1ccc(C(=O)Nc2c(N)nc(SCC(=O)N3CCC(C)CC3)[nH]c2=O)cc1OC`, the Potency was “inactive”.
For `O=C(NC1CCCCC1)c1ccc2c(=O)n(CC3CCCO3)c(=O)[nH]c2c1` (stereo not given), the Potency was “inactive”.
With `CC(=O)c1cccc(CN2CCC(CO)(Cc3ccccc3)CC2)c1` the Potency was “inactive”.
With `N#Cc1cccc(-c2nc3cnc(N4CCNCC4)nc3n(C3CC3)c2=O)c1` the Potency was 3.66 µM (active).
In the case of `O=C(CSc1nc2ccccc2c(=O)n1-c1ccc(F)cc1)NC1CC1`, the Potency is reported as “inactive”.
For `CC(CC(=O)O)CC(=O)NNC(=O)c1cccc(Br)c1` (stereo not given), the Potency was “inactive”.
For `COc1ccc(OC)c(CNC(=O)CCc2nc(-c3cccs3)no2)c1`, the Potency was “inactive”.
In the case of `Cn1c(=O)c2cc(S(=O)(=O)NCCC(=O)Nc3ccc(F)cc3F)ccc2n(C)c1=O`, the Potency is reported as “inactive”.
For `Cc1c(CC(=O)NCCCCCC(=O)O)c(=O)oc2cc3occ(-c4ccccc4)c3cc12`, the Potency was “inactive”.
With `Cc1cc(N=Nc2ccc3ccccc3c2)ccc1O` the Potency was “inactive”.
For `O=C(Cc1ccccc1)NNC1CC(=O)N(c2ccc(Br)cc2)C1=O` (stereo not given), the Potency was “inactive”.
For `Cc1nc2sc(C(=O)c3ccccc3)c(N)c2c2c1CCCC2`, the Potency was 20.6 µM (active).
In the case of `Cc1ccc(C(=O)N(CC(=O)NC2CCCC2)c2ccc(F)cc2)s1`, the Potency is reported as “inactive”.
In the case of `COC(=O)C(NC(C)=O)(Nc1nc2c(s1)CCCC2)C(F)(F)F` (stereo not given), the Potency is reported as “inactive”.
With `O=C(COC(=O)c1ccco1)Nc1ccc(Cl)cn1` the Potency was “inactive”.
For `CC(C)(C)NC(=O)NC(=O)COC(=O)C1(C)CC1(Cl)Cl` (stereo not given), the Potency was “inactive”.
With `O=C(NCc1ccccc1)c1ccc(CNc2c(N3CCCC3)c(=O)c2=O)cc1` the Potency was “inactive”.
In the case of `Cc1nn(C(C)(C)C)c(OC(=O)CC(C)C)c1S(=O)(=O)c1ccccc1`, the Potency is reported as “inactive”.
For `Cn1c(C(=O)Nc2cccc(C(F)(F)F)c2)cc2c(=O)n3ccccc3nc21`, the Potency was 9.2 µM (active).
With `Cc1ccc(/C=N/NC(=S)NC2CCCCC2)o1` the Potency was 4.11 µM (active).
In the case of `COc1cccc(/C=N/NC(=O)c2[nH]nc3c2CCc2ccccc2-3)c1O`, the Potency is reported as 2.91 µM (active).
With `CCn1c(SCC(=O)Nc2cccc(F)c2)nnc1-c1cc2cc(Br)ccc2o1` the Potency was “inactive”.
With `COc1ccc(CN2CCNC(=O)C2CC(=O)NCc2cn[nH]c2-c2ccccc2)c(F)c1` (stereo not given) the Potency was “inactive”.
In the case of `CC(=O)Nc1ccc(OC(=O)COc2ccc(Br)cc2)cc1`, the Potency is reported as “inactive”.
In the case of `CO/N=C(\C(=O)N[C@@H]1C(=O)N2C(C(=O)O)=C(C[N+]3(C)CCCC3)CS[C@H]12)c1csc(N)n1`, the Potency is reported as “inactive”.
In the case of `CC(NC(=O)CN1CCN(Cc2ccc(Cl)cc2)C1=O)c1ccc2c(c1)OCCO2` (stereo not given), the Potency is reported as “inactive”.
In the case of `C/C(CC(=O)Nc1cccc(C(F)(F)F)c1)=N\NC(=O)C(=O)NCC(C)C`, the Potency is reported as “inactive”.
For `Brc1ccc(CSc2ccc(-c3ccco3)nn2)cc1`, the Potency was “inactive”.
With `CCOC(=O)c1cnc(-c2ccccc2)nc1Oc1ccc(C)cc1` the Potency was “inactive”.
For `Cn1c(=O)c(C(=O)O)nn(-c2ccccc2)c1=O`, the Potency was 16.4 µM (active).
With `Cc1cccc(OCCSc2nc3ccccc3n2CC(=O)N2CCCCC2)c1C` the Potency was 23.1 µM (active).
In the case of `Cc1ccc(N(CC(=O)NC2CCCCC2)C(=O)CCCC(=O)Nc2ccccn2)c(C)c1`, the Potency is reported as “inactive”.
